Reference: PubChem BioAssay (Tox21)
Several values for one entry are separate records, joined by “and”; a condition that tells them apart may be missing. Equal values may be shown once. Results filed as inconclusive are left out. The source holds several records for some structures; these can differ, active in one and inactive in another. Activity calls are given as the source filed them. Unless noted, calls come from the whole dose curve; as a rule, active = well fitted curve in the direction sought with a large enough effect in the repeat runs; inconclusive = weak or mixed curves; inactive = no such curve, though single readings can be large; an effect the other way counts as inactive or inconclusive.

How the values were obtained:
[1] = qHTS assay for small molecules that induce genotoxicity in human embryonic kidney cells expressing luciferase-tagged ATAD5 (AID 651632); note: nearly all actives have a fitted effect of over 15% in size; note: potency is the fitted concentration of half-maximal effect
How it was run: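 Cells were seeded at 2,000 per well, dosed with compound, and incubated 16 hr at 37C in 5% CO2. Luciferase activity was then quantified after a 30 min room-temperature incubation with Amplite.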

[2] = qHTS assay for small molecule agonists of the p53 signaling pathway - cell viability (AID 651633; calls by dose curve; note: nearly all actives have a fitted effect of over 30% in size; note: potency is the fitted concentration of half-maximal effect)
How it was run: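 Viability counter-read: CellTiter-Glo luminescence (30 min, room temperature) in the same p53RE-bla plates. These plates had been exposed to compounds for 16 h at 37 C.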

[3] = qHTS assay for small molecules that induce genotoxicity in human embryonic kidney cells expressing luciferase-tagged ATAD5 - cell viability (AID 651634; calls by dose curve; note: nearly all actives have a fitted effect of over 25% in size; note: potency is the fitted concentration of half-maximal effect)
How it was run: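 Cells (HEK293T, luciferase-tagged ATAD5) are seeded at 2,000 per well, dosed with compound or DMSO vehicle, and incubated 15.5 hr at 37C and 5% CO2. CellTiter-Fluor is added for 30 min before fluorescence is measured.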

[4] = qHTS assay for small molecule disruptors of the mitochondrial membrane potential - cell viability (AID 720634; calls by dose curve; note: nearly all actives have a fitted effect of over 20% in size; note: potency is the fitted concentration of half-maximal effect)
How it was run: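 Cytotoxicity was measured by ATP quantitation in HepG2 wells that had first been treated with compound for 1 hr and stained with m-MPI dye; CellTiter-Glo incubation was 30 min at room temperature.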

[5] = qHTS assay for small molecule disruptors of the mitochondrial membrane potential (AID 720635); note: potency is the fitted concentration of half-maximal effect
How it was run: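 Mitochondrial membrane potential tracked with Mito-MPS dye, red aggregates (ex 540/em 590 nm) against green monomers (ex 490/em 535 nm). Compound treatment 1 hr at 37C, dye 30 min in HepG2.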

[6] = qHTS assay to test for compound auto fluorescence at 590 nm (red) in HepG2 cells (AID 720674); note: potency is the fitted concentration of half-maximal effect
How it was run: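 1 hr compound incubation on HepG2 cells, 37 C, 5% CO2; plate read ex 540 nm / em 590 nm; intensities reported as Rose Bengal sodium equivalents.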

[7] = qHTS assay to test for compound auto fluorescence at 535 nm (green) in HepG2 cells (AID 720675); note: potency is the fitted concentration of half-maximal effect
[8] = qHTS assay to test for compound auto fluorescence at 460 nm (blue) in HEK293 cells (AID 720678)
How it was run: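 Measured: blue fluorescence (Ex 405/Em 460 nm) of compound-treated HEK293 cells, incubated overnight at 37C with 5% CO2 and scaled to triamterene equivalents.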

[9] = qHTS assay to test for compound auto fluorescence at 590 nm (red) in HEK293 cells (AID 720679); note: potency is the fitted concentration of half-maximal effect
How it was run: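 Using HEK293 cells at 2,000 per well, the screen added 23 nL of each compound after cell attachment and incubated overnight (37C, 5% CO2). The plate reader then captured red-label fluorescence, Ex/Em 540/590nm.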

[10] = qHTS assay for small molecule agonists of the p53 signaling pathway (AID 651631; calls by dose curve; note: nearly all actives have a fitted effect of over 15% in size)
How it was run: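 p53RE-bla HCT-116 cells; compounds 16 h, 37 °C; LiveBLAzer B/G FRET substrate 2 h RT; fluorescence intensity read-out, qHTS format.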

Measured: Potency
% is set by controls: 0 for no effect and ±100 for the full control effect; tags give direction and shape of the fitted curve or compound fluorescence and quenching.

C[N+](C)(C)CCO
inactive: [1] | [2] | [3] | [4] | [5] | [6] | [7] | [8] | [9]

OC[C@H]1O[C@@H]2O[C@H]3[C@H](O)[C@@H](O)[C@@H](O[C@H]4[C@H](O)[C@@H](O)[C@@H](O[C@H]5[C@H](O)[C@@H](O)[C@@H](O[C@H]6[C@H](O)[C@@H](O)[C@@H](O[C@H]7[C@H](O)[C@@H](O)[C@@H](O[C@H]1[C@H](O)[C@H]2O)O[C@@H]7CO)O[C@@H]6CO)O[C@@H]5CO)O[C@@H]4CO)O[C@@H]3CO
inactive: [1] | [2] | [3] | [4] | [5] | [6] | [7] | [8] | [9]

c1ccc2c(c1)ccc1cc3c(ccc4ccccc43)cc12
inactive: [2] | [3] | [4] | [5] | [6] | [7] | [9]
active: [1] 853 nM and 959 nM

CCCCCCC(C)O (configuration not stated)
inactive: [1] | [2] | [3] | [4] | [5] | [6] | [7] | [8] | [9]

CC(=O)[C@H]1CC[C@H]2[C@@H]3CC=C4C[C@@H](O)CC[C@]4(C)[C@H]3CC[C@]12C
inactive: [1] | [2] | [3] | [4] | [6] | [7] | [9]

COc1ccc(C(=O)c2ccccc2O)c(O)c1
active: [5] 8.04 µM and 8.61 µM
inactive: [1] | [2] | [3] | [4] | [6] | [7] | [8] | [9]

Nc1cc([N+](=O)[O-])ccc1C(=O)O
active: [5] 38.6 µM
inactive: [1] | [2] | [3] | [4] | [6] | [7] | [9]

CC(=O)Oc1c(C)c(C)c2c(c1C)CC[C@@](C)(CCC[C@H](C)CCC[C@H](C)CCCC(C)C)O2
inactive: [10] | [4] | [5] | [6] | [7] | [9]

Cc1ccc(C(C)(C)C)c(O)c1
inactive: [1] | [2] | [3] | [4] | [6] | [7] | [8] | [9]
active: [5] 26.4 µM and 17.2 µM

CN(C)C
inactive: [1] | [2] | [3] | [4] | [5] | [6] | [7] | [8] | [9]

COC(=O)c1ccc(C)cc1
inactive: [1] | [2] | [3] | [4] | [5] | [6] | [7] | [9]

C[C@]12C=CC(=O)C=C1CC[C@H]1[C@@H]3C[C@@H](O)[C@](O)(C(=O)CO)[C@@]3(C)C[C@H](O)[C@@]12F
inactive: [1] | [2] | [3] | [4] | [5] | [6] | [7] | [9]

c1ccc2ncccc2c1
inactive: [1] | [2] | [3] | [4] | [5] | [6] | [7] | [8] | [9]

CC(=O)O[C@]1(C(C)=O)CC[C@H]2[C@@H]3C=C(C)C4=CC(=O)CC[C@]4(C)[C@H]3CC[C@@]21C
inactive: [1] | [2] | [3] | [4] | [6] | [7] | [9]

CCC/C=C/C=O
inactive: [1] | [2] | [3] | [4] | [6] | [7] | [9]

c1ccc2c(c1)[nH]c1ccccc12
inactive: [1] | [2] | [3] | [6] | [7] | [8] | [9]
active: [5] 19 µM and 21.7 µM

CN1CCOCC1
inactive: [10] | [3] | [4] | [5] | [6] | [7] | [8] | [9]

CCCCCC=O
inactive: [1] | [2] | [3] | [4] | [6] | [7] | [9]

FC(F)(F)C(Cl)Br (configuration not stated)
inactive: [1] | [2] | [3] | [4] | [5] | [6] | [7] | [8] | [9]

CC(=O)Nc1ccc2c(c1)Cc1cc(NC(C)=O)ccc1-2
inactive: [1] | [2] | [3] | [4] | [5] | [6] | [7] | [8] | [9]

O=C(CCCN1CCC(O)(c2ccc(Cl)cc2)CC1)c1ccc(F)cc1
inactive: [10] | [4] | [6] | [7] | [9]

[Na+]
inactive: [1] | [2] | [3] | [4] | [5] | [6] | [7] | [9]

CC[C@]12CCCN3CCc4c(n(c5ccccc45)[C@@](O)(C(=O)OC)C1)[C@@H]32
inactive: [1] | [2] | [3] | [4] | [6] | [7] | [8] | [9]

Nc1ccc2c(O)cc(S(=O)(=O)O)cc2c1
inactive: [1] | [2] | [3] | [4] | [6] | [7] | [8] | [9]

NCCS(=O)(=O)O
inactive: [1] | [2] | [3] | [4] | [6] | [7] | [8] | [9]
inactive and 7.13 µM (active): [5]

CCCCCCCCCCCCCO
inactive: [1] | [2] | [3] | [4] | [5] | [6] | [7] | [8] | [9]

Cc1ccc(S(=O)(=O)O)cc1C
inactive: [1] | [2] | [3] | [4] | [5] | [6] | [7] | [8] | [9]

CC(=O)Oc1ccc(C(c2ccc(OC(C)=O)cc2)c2ccccn2)cc1
active: [2] 668 nM and 483 nM | [5] 6.68 µM and 21.6 µM
inactive: [1] | [3] | [4] | [6] | [7] | [8] | [9]

COC(=O)CC(=O)OC
inactive: [1] | [2] | [3] | [4] | [5] | [6] | [7] | [8] | [9]

CCCN1C=CN(C)C1
inactive: [1] | [2] | [3] | [4] | [5] | [6] | [7] | [9]

C=CC(C)(O)CCC=C(C)C (configuration not stated)
inactive: [1] | [2] | [3] | [4] | [5] | [6] | [7] | [8] | [9]

CCCCCCCCCCC(CO)CCCCCCCC (configuration not stated)
inactive: [1] | [2] | [3] | [4] | [5] | [6] | [7] | [8] | [9]

CC/C=C\C/C=C\C/C=C\CCCCCCCC(=O)O
inactive: [2] | [3] | [4] | [6] | [7] | [8] | [9]

Nc1cc(Cl)c(N)c(Cl)c1
inactive: [1] | [3] | [4] | [6] | [7] | [9]

CC1(C)O[C@@H]2C[C@H]3[C@@H]4C[C@H](F)C5=CC(=O)C=C[C@]5(C)[C@@]4(F)[C@@H](O)C[C@]3(C)[C@]2(C(=O)CO)O1
inactive: [1] | [3] | [4] | [5] | [6] | [7] | [8] | [9]

COc1cc([C@H]2Oc3cc([C@H]4Oc5cc(O)cc(O)c5C(=O)[C@@H]4O)ccc3O[C@@H]2CO)ccc1O
active: [5] 29.8 µM and 21.6 µM
inactive: [1] | [3] | [6] | [7] | [9]

CCC(=O)O[C@H]1[C@H](O[C@@H]2[C@@H](C)[C@H](O[C@H]3C[C@@](C)(OC)[C@@H](O)[C@H](C)O3)[C@@H](C)C(=O)O[C@H](CC)[C@@](C)(O)[C@H](O)[C@@H](C)C(=O)[C@H](C)C[C@@]2(C)O)O[C@H](C)C[C@@H]1N(C)C
inactive: [1] | [3] | [4] | [6] | [7] | [8] | [9]

C=CC(=O)OCCCC
inactive: [1] | [3] | [4] | [5] | [6] | [7] | [8] | [9]

CCOC(=O)C(C)Oc1ccc(Oc2cnc3cc(Cl)ccc3n2)cc1 (configuration not stated)
inactive: [1] | [3] | [4] | [6] | [7] | [8] | [9]

CCCOCCO
inactive: [1] | [3] | [4] | [5] | [6] | [7] | [9]

CC(C)[C@@H]1CC[C@@H](C)CC1=O
inactive: [3] | [4] | [6] | [7] | [9]

c1ccc2cc3ccccc3cc2c1
active: [5] 5.01 µM and 34.4 µM
inactive: [1] | [3] | [4] | [6] | [7] | [8] | [9]

Oc1c(Cl)ccc(Cl)c1Cl
inactive: [1] | [2] | [3] | [6] | [7] | [8] | [9]
active: [5] 4.32 µM and 61.1 µM

C=C[C@H]1CN2CC[C@H]1C[C@@H]2[C@@H](O)c1ccnc2ccc(OC)cc12
inactive: [1] | [3] | [4] | [6] | [7] | [8] | [9]

C=CCNCC=C
inactive: [1] | [2] | [3] | [6] | [7] | [9]

O=C1OC2(c3ccccc31)c1cc(I)c(O)c(I)c1Oc1c2cc(I)c(O)c1I
inactive: [1] | [4] | [8]
active: [6] 11.2 µM and 20 µM and 17.8 µM | [7] 14.1 µM and 10 µM and 17.8 µM | [9] 17.8 µM [fluorescent] [middle of 4 runs]

CN(C)/N=N/c1nc[nH]c1C(N)=O
inactive: [1] | [3] | [4] | [5] | [6] | [7] | [9]

Cc1ccc(/C(=C\CN2CCCC2)c2ccccn2)cc1
inactive: [2] | [4] | [5] | [6] | [7] | [8] | [9]

CC1(C)C(C=C(Cl)Cl)C1C(=O)OCc1cccc(Oc2ccccc2)c1 (configuration not stated)
inactive: [1] | [3] | [4] | [6] | [7] | [9]
active: [5] 30.6 µM

Cc1ccc([N+](=O)[O-])c(C)c1
inactive: [1] | [3] | [4] | [5] | [6] | [7] | [9]

COc1ccc(-c2coc3cc(O)cc(O)c3c2=O)cc1
active: [1] 1.38 µM and 3.86 µM | [4] 4.9 µM and 13.7 µM | [5] 3.09 µM and 6.86 µM
inactive: [3] | [6] | [7] | [8] | [9]

COc1ccc2nc(N)sc2c1
inactive: [1] | [3] | [4] | [5] | [6] | [7] | [8] | [9]

O=Cc1ccccc1C=O
inactive: [6] | [7] | [9]
active: [1] 11.9 µM | [3] 21.1 µM | [5] 21.1 µM and 30.6 µM
inactive and 61.1 µM (active): [4]

CCCCCCOCCOCCO
inactive: [2] | [3] | [4] | [5] | [6] | [7] | [9]
